A selection: hits, their analogues and other compounds. The true share with any hit is near 10%.
G9a inh: qHTS Assay for Inhibitors of Histone Lysine Methyltransferase G9a; Potency, µM (series often up to 102 µM), usual class: inhibitors; Histone-lysine N-methyltransferase EHMT2 (Homo sapiens), Q96KQ7; G9a H3K9 monomethylation, AlphaScreen, 2 h; 8.8% of 350,000 active; AID 504332, 2011; note: nearly all actives have a fitted effect of over 75% in size
Target sequence (Q96KQ7 913-1193 limits assumed): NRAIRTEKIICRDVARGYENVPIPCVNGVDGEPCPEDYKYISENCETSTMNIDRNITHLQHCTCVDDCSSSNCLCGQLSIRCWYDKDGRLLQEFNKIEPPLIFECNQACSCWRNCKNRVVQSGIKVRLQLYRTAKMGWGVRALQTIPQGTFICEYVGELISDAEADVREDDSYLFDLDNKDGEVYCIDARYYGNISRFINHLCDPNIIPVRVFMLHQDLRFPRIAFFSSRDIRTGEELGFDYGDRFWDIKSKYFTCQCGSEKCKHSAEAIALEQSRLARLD
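Signal arises when biotinylated H3K9 peptide, once monomethylated, bridges streptavidin donor and antibody-captured acceptor beads. Enzyme at 20 nM was preincubated 15 min with test compounds; peptide 500 nM and SAM 20 uM then reacted for 2 h.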
Sfp inh: qHTS Assay for Inhibitors of Bacillus subtilis Sfp phosphopantetheinyl transferase (PPTase); 4'-phosphopantetheinyl transferase ffp (Bacillus subtilis), Q9F4F7; Biochemical Sfp PPTase activity, qHTS; Potency, µM, usual class: inhibitors; 3.5% of 310,000 active; AID 1490, 2009;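 note: the enzyme is Sfp with the accession as filed and its product quenches rhodamine fluorescence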
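With Hepes-Na pH 7.6 buffer containing 10 mM MgCl2, Sfp (15 nM) modified BHQ-2-YbbR (12.5 uM) using rhodamine-CoA (5 uM). Two reads 30 minutes apart at 525/598 nm yielded each well's rate.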
VDR inhibitor: Inhibitors of the vitamin D receptor (VDR): qHTS | VDR-SRC2-3 peptide fluorescence polarization, 2 h | Potency, µM, usual class: inhibitors | 0.93% of 400,000 active | AID 504847, 2011
Target sequence (P11473 whole entry, looked up): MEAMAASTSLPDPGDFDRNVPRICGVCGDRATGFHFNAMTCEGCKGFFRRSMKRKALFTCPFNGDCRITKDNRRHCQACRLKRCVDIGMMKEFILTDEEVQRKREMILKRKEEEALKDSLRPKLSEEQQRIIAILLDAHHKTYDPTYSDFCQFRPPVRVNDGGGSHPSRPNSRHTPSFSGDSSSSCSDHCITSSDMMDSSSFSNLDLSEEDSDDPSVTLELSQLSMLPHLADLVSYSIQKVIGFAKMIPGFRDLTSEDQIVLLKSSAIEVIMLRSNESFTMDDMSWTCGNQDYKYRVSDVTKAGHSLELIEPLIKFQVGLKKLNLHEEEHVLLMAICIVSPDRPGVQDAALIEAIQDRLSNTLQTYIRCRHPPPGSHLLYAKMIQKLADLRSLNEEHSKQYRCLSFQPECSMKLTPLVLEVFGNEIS
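Inhibition of the VDR/SRC2-3 peptide interaction is quantified by fluorescence polarization. Compounds (23 nl, pintool) incubate with the reagents for 2 hours at ambient room temperature.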
PLK1 PBD inh: qHTS for Inhibitors of PLK1-PDB (polo-like kinase 1 - polo-box domain): Primary Screen; Serine/threonine-protein kinase PLK1 (Homo sapiens), P53350; Plk1 PBD binding of FITC phosphopeptide, fluorescence polarization; Potency, µM, usual class: inhibitors; 2.8% of 360,000 active; AID 720504, 2013; note: series mostly up to about 57 µM; nearly all actives have a fitted effect of over 65% in size
MmCpn inh: Inhibitors of TCP-1 ring complex (TRiC) of Methanococcus maripaludis (MmCpn): qHTS; Potency, µM (doses to about 76.9 µM), actives largely listed as inhibitors; purified Mm-Cpn ATPase, ADP Transcreener TR-FRET; 0.031% of 330,000 active; Chaperonin Mm-Cpn (Methanococcus maripaludis); note: nearly all actives have a fitted effect of over 80% in size
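Measured: ADP formation by purified Mm-CPN. Conditions: 25 nM protein, 10 uM ATP, Tris pH 7.4 with Mg2+, K+ and DTT, 37°C for 30 min. Detection: Transcreener HTRF after 30 min at room temperature.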
CCT chaperon mod: High-Throughput Screening for Modulators of Cytosolic Chaperonin Activity; AID 651819, 2012; activity change, % (test concentration not listed), hits read low; purified chaperonin ATPase assay, HTRF ADP detection, 30 min; 0.3% of 360,000 active; in the data active = activity change below about -30%
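ATPase activity: ADP formed was measured by HTRF Transcreener (665/615 nm ratio) after 30 min at 37 deg C with 10 uM ATP. Compounds screened at one 76 uM concentration against 40 or 20 nM TRiC in Tris pH 7.4/KCl/MgCl2/DTT buffer.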
Large screens that a line does not name were inactive; ! = not confirmed by another sample. Unless noted, calls come from the whole dose curve; as a rule, active = well fitted curve in the direction sought with a large enough effect; inconclusive = small, poorly fitted or top-dose-only effect, or another doubt; inactive = no such curve, though single readings can be large; an effect the other way counts as inactive or inconclusive.

NC(=O)CSP(=O)(c1ccccc1)c1ccccc1	G9a inh 13µM, Sfp inh 16µM, PLK1 PBD inh inconclusive
Cc1ccc(C)c(N2CCN(C(=O)C3CCCN(S(=O)(=O)c4cccc5nsnc45)C3)CC2)c1 (configuration not stated)	G9a inh inconclusive (no result: Sfp inh, PLK1 PBD inh, MmCpn inh, CCT chaperon mod)
Nn1c(COc2ccc(Cl)cc2)n[nH]c1=S	G9a inh 1.8µM, Sfp inh 35µM, PLK1 PBD inh inconclusive
CC1CCC2C(C)C(=O)OC3OC4(C)CCC1C32OO4 (configuration not stated)	Sfp inh 89µM!
O=C1NC(=S)N(c2ccc(F)cc2)C(=O)/C1=C/c1ccco1	G9a inh inconclusive, Sfp inh 25µM (no result: VDR inhibitor, PLK1 PBD inh, CCT chaperon mod)
O=C(CNC(=O)c1ccc(Br)cc1)NCC(=O)OCC(=O)c1ccc([N+](=O)[O-])cc1	G9a inh inconclusive, VDR inhibitor inconclusive
C[C@H](N)Cc1c[nH]c2ccc(OCc3cccs3)cc12	none (no result: G9a inh, VDR inhibitor, PLK1 PBD inh, MmCpn inh, CCT chaperon mod)
C[C@]12CC[C@H](OS(=O)(=O)O)CC1=CCC1C2CC[C@]2(C)C(=O)CC[C@@H]12 (some centres not stated)	VDR inhibitor inconclusive (no result: PLK1 PBD inh, MmCpn inh, CCT chaperon mod)
C=CCN1C(=O)NC(=O)/C(=C/c2c(CCN(C)C(=O)c3ccccc3)cc3c(c2OC)OCO3)C1=O	G9a inh inconclusive, PLK1 PBD inh 24µM
C=CCN1CC[C@]23c4c5ccc(O)c4OC2C(O)C=CC3[C@H]1C5 (some centres not stated)	none (no result: G9a inh, Sfp inh)
CN1CCC2(CC1)CCN(C(=O)Oc1ccccc1)CC2	none (no result: PLK1 PBD inh, MmCpn inh, CCT chaperon mod)
CC/C(=N\NC(=S)Nc1ccccc1)c1c(O)[nH]c(=O)[nH]c1=O	Sfp inh 22µM
O=C1NC(=S)N(c2ccc(F)cc2)C(=O)/C1=C\c1ccoc1	G9a inh 7.9µM, Sfp inh 20µM, VDR inhibitor inconclusive, PLK1 PBD inh 2.7µM
CN(C)C(CSC(N)=O)CSC(N)=O	VDR inhibitor inconclusive (no result: G9a inh, PLK1 PBD inh, MmCpn inh, CCT chaperon mod)
CN1CC[C@@]2(CCCN(C(=O)c3csnn3)C2)C1	VDR inhibitor 45µM (no result: PLK1 PBD inh, MmCpn inh, CCT chaperon mod)
Nc1ncnc2c1ncn2[C@@H]1O[C@H](COP(=O)(O)CP(=O)(O)OP(=O)(O)O)[C@@H](O)[C@H]1O	G9a inh 13µM!, Sfp inh 56µM (no result: PLK1 PBD inh, MmCpn inh, CCT chaperon mod)
CN1c2ccccc2C(NCCCCCCC(=O)O)c2ccc(Cl)cc2S1(=O)=O (configuration not stated)	Sfp inh inconclusive (no result: PLK1 PBD inh, MmCpn inh, CCT chaperon mod)
Cc1ccc(NC(=O)N(Cc2ccc3c(c2)OCO3)C2CCN(Cc3ccccc3)CC2)cc1Cl	G9a inh inconclusive (no result: Sfp inh, PLK1 PBD inh, MmCpn inh, CCT chaperon mod)
c1ccc2c(CCNC3CCCCC3)c[nH]c2c1	G9a inh 13µM, Sfp inh 50µM
Cc1cccc(N2CCN(Cc3ccc4c(c3)OCO4)CC2)c1C	G9a inh 7.9µM
CCN(CC)CCCN=Cc1c(O)n(CCc2ccc(OC)c(OC)c2)c(=O)[nH]c1=O	none
CN(C)CCCN=Cc1c(O)n(CCc2ccc(F)cc2)c(=O)[nH]c1=O	G9a inh inconclusive
COc1ccccc1N1CCN(Cc2cc(C)c(C)cc2O)CC1	none
Cc1cccc(C)c1OCc1n[nH]c(=S)n1N	G9a inh 1.8µM, Sfp inh 50µM, PLK1 PBD inh inconclusive
CNc1ccc(C(=O)CC(O)CCC(C)C2OC(=O)CC(O)CC(=O)CC(O)CC(O)CC(O)CC(O)CC3(O)CC(O)C(C(=O)OC)C(CC(O[C@@H]4OC(C)C(O)C(N)C4O)/C=C/C=C/C=C/C=C/C=C/C=C/C=C/C2C)O3)cc1 (some centres not stated)	none (no result: PLK1 PBD inh, MmCpn inh, CCT chaperon mod)
Cc1ccc(C(C)C)c(OCC(=O)N2CCN(CCc3ccncc3)CC2)c1	none (no result: Sfp inh, PLK1 PBD inh, MmCpn inh, CCT chaperon mod)
c1cncc(C2Nc3cccc4cccc(c34)N2)c1	G9a inh 11µM!, Sfp inh inconclusive
Cc1ccc2c(c1)CC1(CN2C)C(=O)NC(=O)N(CCC2=CCCCC2)C1=O (configuration not stated)	G9a inh 10µM
C/C=C1/CN2CC[C@]34C(=C(C=O)[C@@H]1C[C@H]23)Nc1c(O)cccc14	none (no result: G9a inh, PLK1 PBD inh, MmCpn inh, CCT chaperon mod)
CC(C)[C@@]1(NC(=O)[C@@H]2C[C@H]3c4cccc5[nH]cc(c45)C[C@@H]3N(C)C2)O[C@@]2(O)[C@H]3CCCN3C(=O)[C@H](Cc3ccccc3)N2C1=O	none (no result: G9a inh, PLK1 PBD inh, MmCpn inh, CCT chaperon mod)
CCOc1ccccc1-n1c(O)c(C=Nc2c(C)n(C)n(-c3ccccc3)c2=O)c(=O)[nH]c1=O	G9a inh inconclusive
O=C1NC(=O)N(c2ccccc2)C(=O)/C1=C/c1ccc2c(c1)Cc1ccccc1-2	G9a inh 6.3µM, Sfp inh 50µM (no result: VDR inhibitor, PLK1 PBD inh, CCT chaperon mod)
CCCCCCCCCOc1ccc2[nH]cc(CCN)c2c1	G9a inh 16µM!, Sfp inh 50µM (no result: PLK1 PBD inh, CCT chaperon mod)
O=C(O)Cn1cc(/C=C2\C(=O)NC(=O)N(c3ccc(Cl)cc3)C2=O)c2ccccc21	G9a inh inconclusive, Sfp inh inconclusive, VDR inhibitor inconclusive, PLK1 PBD inh 15µM
CCOc1ccc(-c2nc3ccc(-c4nc5ccc(N6CCN(C)CC6)cc5[nH]4)cc3[nH]2)cc1	G9a inh 13µM, Sfp inh inconclusive (no result: PLK1 PBD inh, MmCpn inh, CCT chaperon mod)
COc1cc(Br)c(CNCCc2ccc3c(c2)OCO3)cc1OC	G9a inh 8.9µM
CN1C(=O)N(C)C(=O)C2(Cc3c(ccc4ccccc34)N(C)C2)C1=O	G9a inh inconclusive, PLK1 PBD inh 8.4µM
CC(=O)O[C@H]1C[C@@H](O[C@@H]2[C@H](C)O[C@H](O[C@@H]3[C@H](C)O[C@H](O[C@@H]4CC[C@@]5(C)[C@@H](CC[C@]6(C)[C@]5(C)C[C@H](O)[C@]5(C)[C@@H](C7=CC(=O)OC7)CC[C@@]56O)C4)C[C@@H]3O)C[C@@H]2O)O[C@@H](C)[C@H]1O[C@H]1O[C@@H](CO)[C@@H](O)[C@@H](O)[C@@H]1O	none (no result: PLK1 PBD inh, MmCpn inh, CCT chaperon mod)
CCCCCP(=O)(O)c1ccccc1	none
COc1cccc(OCC(=O)N2CCN(C)CC2)c1	none
CN(C)c1ccc(/C=C2\C(=O)NC(=O)N(Cc3ccc(F)cc3)C2=O)cc1	PLK1 PBD inh 1.2µM (no result: G9a inh)
CCOc1cc2c(cc1OCC)-n1cccc1C(c1ccccc1OC)NC2 (configuration not stated)	G9a inh inconclusive
COc1cc(/C=C2\C(=O)NC(=O)N(c3ccccc3)C2=O)cc(OC)c1O	G9a inh inconclusive, Sfp inh 22µM, PLK1 PBD inh inconclusive
COc1ccc(OC)c(N2C(=O)/C(=C/c3ccco3)C(=O)NC2=S)c1	G9a inh 1.8µM, Sfp inh 18µM, VDR inhibitor inconclusive, PLK1 PBD inh 2.4µM
COc1ccc(OC)c([C@H](O)[C@H](C)N)c1	none (no result: PLK1 PBD inh, MmCpn inh, CCT chaperon mod)
CC/C=C\C/C=C\C/C=C\C/C=C\C/C=C\CCCC(=O)NCCCC(=O)O	none (no result: G9a inh, PLK1 PBD inh, MmCpn inh, CCT chaperon mod)

Screening data from PubChem BioAssay.
